This excerpt belongs to a sample that is enriched for hits.
IDE exosite FP: exo-site inhibitors of human IDE, primary screen, biochemical, fluorescence anisotropy, probe displacement; Insulin-degrading enzyme (Homo sapiens), P14735; purified IDE, FL-6b probe fluorescence polarization; stronger effect = lower value; z-score at 20 µM; actives 6.3% (n = 17,000);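 active = z-score of -3 or lower, meaning strong loss of probe binding signal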;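 also: His-tagged human IDE residues 42-1019 made in E. coli with 30 nM FL-6b probe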
Target sequence (P14735 42-1019 limits assumed): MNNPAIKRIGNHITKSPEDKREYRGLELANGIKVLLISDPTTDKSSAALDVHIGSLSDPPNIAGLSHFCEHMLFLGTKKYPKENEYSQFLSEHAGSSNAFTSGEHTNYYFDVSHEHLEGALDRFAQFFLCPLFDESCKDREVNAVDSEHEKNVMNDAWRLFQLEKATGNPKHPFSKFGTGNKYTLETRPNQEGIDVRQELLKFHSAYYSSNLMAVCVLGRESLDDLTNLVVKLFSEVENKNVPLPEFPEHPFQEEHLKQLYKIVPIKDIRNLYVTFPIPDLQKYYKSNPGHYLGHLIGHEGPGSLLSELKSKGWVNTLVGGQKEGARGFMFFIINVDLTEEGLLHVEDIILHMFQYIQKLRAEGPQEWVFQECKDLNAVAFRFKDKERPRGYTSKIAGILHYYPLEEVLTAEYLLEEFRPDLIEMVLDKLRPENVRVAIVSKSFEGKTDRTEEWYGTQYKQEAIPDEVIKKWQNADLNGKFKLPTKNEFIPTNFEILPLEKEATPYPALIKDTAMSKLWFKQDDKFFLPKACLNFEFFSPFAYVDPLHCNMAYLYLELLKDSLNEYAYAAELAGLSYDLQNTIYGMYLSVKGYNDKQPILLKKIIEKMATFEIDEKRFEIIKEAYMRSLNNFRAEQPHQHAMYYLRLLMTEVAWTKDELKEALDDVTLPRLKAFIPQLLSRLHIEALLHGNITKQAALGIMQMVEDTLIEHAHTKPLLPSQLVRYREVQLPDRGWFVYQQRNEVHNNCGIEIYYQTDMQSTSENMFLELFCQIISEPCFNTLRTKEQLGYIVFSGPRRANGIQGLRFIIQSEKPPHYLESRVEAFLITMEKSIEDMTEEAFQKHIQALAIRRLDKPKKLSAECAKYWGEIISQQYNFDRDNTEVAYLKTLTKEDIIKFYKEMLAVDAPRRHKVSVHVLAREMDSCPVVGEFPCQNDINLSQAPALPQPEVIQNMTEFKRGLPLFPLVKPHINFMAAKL
* marks the source's active call; other numbers are inactive results; ! = a repeat was not active.

SMILES | IDE exosite FP
CC(=O)NC[C@H]1[C@H](c2ccc(-c3ccccc3)cc2)[C@@H](CO)N1C(=O)C1CC1 | 3.17
CCCC#Cc1ccc([C@@H]2[C@H]3CN(C(=O)NCCC)CC(=O)N3[C@H]2CO)cc1 | 1.59
Cn1cnc(S(=O)(=O)N2CCCCN3[C@@H](CO)[C@@H](c4ccc(-c5ccccc5)cc4)[C@@H]3C2)c1 | -5.56*
O=C(Cc1ccccn1)N1CC2(C1)[C@H](c1ccccc1)[C@@H](CO)N2C(=O)c1ccncc1 | -3.71*
CCS(=O)(=O)N1CC(=O)N2[C@H](CO)[C@H](c3ccc(-c4ccc(C)cc4)cc3)[C@@H]2C1 | -0.799
COc1cccc(C(=O)Nc2ccc3c(c2)C(=O)N(C)[C@H]2CC[C@@H](CC(=O)NCc4ccc(F)cc4)O[C@@H]2CO3)c1 | -6.19*
N#C[C@H]1N[C@H](CO)[C@H]1c1ccccc1 | 3.81
CN1CCCCN2[C@H](CO)[C@H](c3ccc(/C=C/c4ccccc4)cc3)[C@H]2C1 | -2.99
Cc1ccccc1-c1ccc(C2[C@@H]3CN(C(=O)C4CCOCC4)C[C@H]2N3)cc1 (stereo not given in full) | -7.71*!
COc1cccc(C#Cc2ccc([C@H]3[C@@H](CO)N(C(=O)C4CC4)[C@H]3C#N)cc2)c1 | 1.04
CCC(=O)N1CCCCN2[C@H](C1)[C@H](c1ccc(-c3cccnc3)cc1)[C@@H]2CO | 2.52
COc1ccc(C[C@H]2CCn3nncc3COC[C@H](CC(C)C)NC2=O)cc1 | -1.53
Cc1cccc(S(=O)(=O)N2CCCCN3[C@H](CO)[C@H](c4ccc(-c5ccncc5)cc4)[C@@H]3C2)c1 | 1.48
Cc1ccccc1S(=O)(=O)N1CCCCN2[C@H](CO)[C@@H](c3ccc(-c4cccnc4)cc3)[C@H]2C1 | -0.0492
CN1CCCCN2[C@H](CO)[C@@H](c3ccc(C#CC4(O)CCCC4)cc3)[C@H]2C1 | 3.32
O=C(Cc1ccccc1)N1CC(=O)N2[C@H](CO)[C@@H](c3ccc(Br)cc3)[C@H]2C1 | 0.344
CCCNC(=O)N1CC(=O)N2[C@H](CO)[C@@H](c3ccc(C#Cc4cccc(OC)c4)cc3)[C@@H]2C1 | -2.99
O=C(c1ccccc1F)N1C[C@@H]2[C@H](c3ccccc31)[C@@H](CO)N2C(=O)Nc1ccccc1 | -0.339
CCS(=O)(=O)N1CC(=O)N2[C@H](CO)[C@@H](c3ccc(-c4ccccc4F)cc3)[C@@H]2C1 | -11*
COc1ccc(-c2ccc3c(c2)[C@H]2[C@H](CCN2C(=O)c2cccc(F)c2)[C@@H](CO)N3)cc1 | 1.69
COc1ccc(-c2ccccc2[C@H]2[C@@H](C#N)N(C(=O)C3CCCCC3)[C@H]2CO)cc1 | 3.47
Cn1cnc(S(=O)(=O)N2CCCCN3[C@H](CO)[C@@H](c4ccc(-c5cccc(F)c5)cc4)[C@@H]3C2)c1 | -3.68*
O=C(CN1CCOCC1)N1CCCCN2[C@H](CO)[C@@H](c3ccc(C#Cc4ccccc4F)cc3)[C@@H]2C1 | -2.88
COc1cccc(-c2ccccc2[C@H]2[C@@H](CO)N(C(=O)Cc3ccccc3)[C@H]2C#N)c1 | 0.948
O=C(c1cnccn1)N1CC(=O)N2[C@H](C1)[C@@H](c1ccc(/C=C/c3ccccc3)cc1)[C@@H]2CO | -1.73
SMILES | IDE exosite FP
COc1cccc(-c2ccc([C@H]3[C@@H](CO)N4CCCCN(Cc5cncnc5)C[C@@H]34)cc2)c1 | -2.69
CCC(=O)N1CCCCN2[C@H](CO)[C@H](c3ccc(C#CCOC)cc3)[C@H]2C1 | 2.96
COCC(=O)N1CC(=O)N2[C@@H](CO)[C@@H](c3ccc(C#CC4CC4)cc3)[C@@H]2C1 | -0.0689
C[C@@H](O)C#Cc1ccc([C@@H]2[C@H]3CN(CC4CC4)CCCCN3[C@H]2CO)cc1 | 0.535
O=C(NC1CCCC1)N1CCCCN2[C@@H](CO)[C@@H](c3ccc(-c4ccncc4)cc3)[C@@H]2C1 | 4.78
CC(C)CC#Cc1ccc([C@H]2[C@H](CO)N3C(=O)CN(C(=O)c4ccccn4)C[C@@H]23)cc1 | 0.579
N#Cc1cccc(-c2ccc(C3[C@@H]4CN(C(=O)Nc5ccccc5)C[C@H]3N4)cc2)c1 (stereo not given in full) | 3.52
Cc1cccc(-c2ccc(C3[C@@H]4CN(Cc5cccc(F)c5)C[C@H]3N4)cc2)c1 (stereo not given in full) | -0.438
N#C[C@H]1[C@H](c2ccccc2-c2cccc(F)c2)[C@@H](CO)N1C(=O)C1CCCCC1 | 1.09
COc1ccc(-c2ccc([C@H]3[C@@H](CO)N4CCCCN(CC5CCOCC5)C[C@@H]34)cc2)cc1 | 0.852
COc1ccccc1NC(=O)N1C[C@H](O)COC[C@H]2O[C@@H](CC(=O)N3CCC(Cc4ccccc4)CC3)CC[C@@H]21 | -0.956
CCC(=O)N1CC(=O)N2[C@H](CO)[C@H](c3ccc(C#CCc4ccccc4)cc3)[C@H]2C1 | -3.56*
COc1ccc2c3c(n(C)c2c1)[C@H](CO)N(C)CC31CCN(C(=O)NC(C)C)CC1 | -1.74
O=C(C1CCOCC1)N1CC(=O)N2[C@@H](CO)[C@H](c3ccc(/C=C/c4ccccc4)cc3)[C@@H]2C1 | -4.5*
O=C(c1cccc(F)c1)N1CC(=O)N2[C@@H](CO)[C@@H](c3ccc(-c4ccccc4F)cc3)[C@@H]2C1 | -1.15
CC(C)[C@H]1C(=O)NCCC=CC[C@H](C)Oc2ccccc2C(=O)N1C (mixture of isomers) | 0.329
COc1cccc(-c2ccc([C@H]3[C@@H](CO)N4C(=O)CN(C(=O)C5CCOCC5)C[C@@H]34)cc2)c1 | -4.45*
COc1ccc(C#Cc2ccc([C@H]3[C@@H](CO)N4C(=O)CN(C(=O)c5cccnc5)C[C@H]34)cc2)cc1 | -0.833
CC(C)(O)C#Cc1cccc(-c2nc(C(=O)O)cc3c2[C@H](CCO)N(S(=O)C(C)(C)C)C3)c1 (stereo not given in full) | -0.107
O=C(Nc1ccccc1F)N1CC(=O)N2[C@H](CO)[C@H](c3ccc(C#CC4CC4)cc3)[C@H]2C1 | -0.238
Cc1ccccc1-c1ccc([C@@H]2[C@@H](CO)N3C(=O)CN(S(C)(=O)=O)C[C@H]23)cc1 | -1.54
Cc1cccc(-c2ccc([C@@H]3[C@@H](CO)N4CCCCN(C(=O)NC(C)C)C[C@H]34)cc2)c1 | -7.25*
N#C[C@@H]1[C@@H](c2ccc(C#Cc3ccccc3F)cc2)[C@H](CO)N1C(=O)C1CC1 | 3.94
N#C[C@H]1[C@@H](c2ccc(C3=CCCC3)cc2)[C@H](CO)N1C(=O)NC1CCCCC1 | 2.16
COCC(=O)NC[C@H]1N[C@H](CO)[C@H]1c1ccc(C2=CCCCC2)cc1 | 2.74
C[C@H]1CN([C@@H](C)CO)C(=O)CCCn2nncc2CO[C@@H]1CN(C)C(=O)CCC(F)(F)F | -0.454
COc1ccc2c3c(n(C)c2c1)[C@@H](CO)N(S(C)(=O)=O)CC31CCN(C(=O)Nc2cccc(F)c2)CC1 | -1.29
O=C(C[C@@H]1CC[C@H]2[C@@H](COC[C@@H](O)CN2C(=O)Nc2ccc(F)cc2)O1)NC1CCC1 | -0.262
CC(C)C#Cc1ccc([C@H]2[C@H](CO)N3CCCCN(C(=O)Nc4ccccc4)C[C@@H]23)cc1 | 3.85
COc1cccc(C#Cc2ccc([C@@H]3[C@H](CO)N4C(=O)CN(C(=O)Cc5ccccc5)C[C@@H]34)cc2)c1 | -0.783
